A selection: hits, their analogues and other compounds. The true share with any hit is near 7.5%.
SMN2 splice up: increases expression of the SMN2 splice variant; HEK293 SMN2-luciferase splicing reporter, luminescence, 30-36 h; Potency, µM (series often up to 46.1 µM), most hits filed as activators; 210,000 tested, 2.8% active; note: nearly all actives have a fitted effect of over 55% in size
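HEK293 cells carry an SMN2 minigene-luciferase reporter in which exon 7 inclusion puts luciferase in frame. Cells were seeded at 2000 cells/well, attached for 10-12 hours, then exposed to compounds for 30-36 hours at 37C before ONE-Glo luminescence.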
Rab9 prom act: activates the Rab9 promoter | 320,000 tested, 2.8% active | Huh7 Rab9 promoter-luciferase reporter, luminescence, 24 h | Potency, µM (doses to about 9.22 µM), hits mostly activators; note: nearly all actives have a fitted effect of over 60% in size
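Promoter activation is measured as luciferase luminescence in Huh7 cells stably transfected with a Rab9 promoter–luciferase construct, following 24 h compound exposure at 37 °C and 10 min reagent incubation at ambient temperature.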
ELG1 genotoxic: inducers of genotoxicity in HEK293T ELG1-luciferase cells. HEK293T ELG1-luciferase reporter, luminescence, 16 h. Potency, µM (titrated, usually from 46 µM), usual class: activators. 330,000 tested, 1.3% active. AID 504466; note: nearly all actives have a fitted effect of over 60% in size
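After overnight (16 hr) compound treatment at 37 °C, ELG1-luciferase HEK293T cells were lysed with ONE-Glo; luminescence quantified 30 min later at room temperature.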
FLuc counter: inhibits or activates purified firefly luciferase, miR-21 counter-screen | P08659 | AID 588342 | Potency, µM (highest dose often 57.5 µM), most hits filed as inhibitors | purified FLuc, Km substrates, luminescence inhibition | 360,000 tested, 6.9% active; note: nearly all actives have a fitted effect of over 55% in size
Target sequence (P08659 whole entry, looked up): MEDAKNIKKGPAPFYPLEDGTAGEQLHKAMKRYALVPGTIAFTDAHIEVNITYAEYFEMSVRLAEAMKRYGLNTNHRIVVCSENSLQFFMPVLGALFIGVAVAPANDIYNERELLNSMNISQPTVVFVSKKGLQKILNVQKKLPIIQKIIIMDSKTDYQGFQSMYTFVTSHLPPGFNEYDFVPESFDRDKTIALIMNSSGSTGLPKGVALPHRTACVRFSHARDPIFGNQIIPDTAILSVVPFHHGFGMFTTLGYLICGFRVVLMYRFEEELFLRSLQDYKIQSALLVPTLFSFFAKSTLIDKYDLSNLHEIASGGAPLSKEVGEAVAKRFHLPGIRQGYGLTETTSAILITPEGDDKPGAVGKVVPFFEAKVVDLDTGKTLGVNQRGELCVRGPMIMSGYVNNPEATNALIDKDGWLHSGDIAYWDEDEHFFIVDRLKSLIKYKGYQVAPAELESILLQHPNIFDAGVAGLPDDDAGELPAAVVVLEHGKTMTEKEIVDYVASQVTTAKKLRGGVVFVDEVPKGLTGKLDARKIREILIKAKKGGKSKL
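Purified P. pyralis luciferase (10nM final) with 10uM D-luciferin and 10uM ATP (Km levels) in 50mM Tris acetate pH 7.5, 10mM Mg acetate, 0.01% Tween-20, 0.05% BSA; qHTS 6-point titration, ~60 µM downward; luminescence read.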
NPC1 promoter act: activators of NPC1 promoter. 320,000 tested, 2.4% active. AID 485313. Huh7 NPC1 promoter luciferase reporter, 24 h. Potency, µM (doses to about 9.22 µM), actives largely listed as activators; note: nearly all actives have a fitted effect of over 60% in size
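Luminescence read-out of NPC1 promoter-driven luciferase in stably transfected Huh7 cells; compounds delivered in DMSO and left 24 h at 37C, 5% CO2, qHTS titration format.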
Numbers stand for hits; . = inactive; ? = inconclusive; / = no result given; [ ] = another dose, or the depositor's remark. Calls come from the whole dose curve; as a rule, active = well fitted curve in the direction sought with a large enough effect; inconclusive = small, poorly fitted or top-dose-only effect, or another doubt; inactive = no such curve, though single readings can be large; an effect the other way counts as inactive or inconclusive.

SMILES	SMN2 splice up	Rab9 prom act	ELG1 genotoxic	FLuc counter	NPC1 promoter act
CC(C)(C)C(=O)Nc1ccc(C(=O)Nc2cc(NC(=O)c3ccc(NC(=O)C(C)(C)C)cc3)cc(C(=O)O)c2)cc1	/	.	.	4.26µM	.
CCCCN1C(=O)/C(=C/C=C2\Oc3ccccc3N2CC)SC1=S	/	.	.	.	.
CCNC(=S)NNC(=O)c1cc(-c2ccccc2C)nc2ccccc12	.	.	.	17µM	.
CCOc1ccc(NC(=O)CCc2c(C)nn(-c3ccc(N4CCCCC4)nn3)c2C)cc1	/	2.8µM	?	2.7µM	?
COC(=O)c1cc2nc(-c3ccccc3)cc(C)n2n1	/	.	.	.	.
Cc1cc(C)c2nc(NC(=O)c3ccc(OCC4CCCO4)cc3)sc2c1 (stereo not given)	.	.	.	11µM	.
CCOC(=O)CC(=O)CSc1ncnc2c1cnn2-c1ccccc1	.	?	?	23.9µM	?
CCCc1ccc(OC(=O)c2cccs2)cc1	.	.	.	6.01µM	.
O=C(Nc1ccc2nc(C3CC3)n(Cc3ccc(F)cc3)c(=O)c2c1)c1ccco1	?	.	.	.	.
O=C(CSc1ccc(-c2ccccn2)nn1)c1ccccc1	.	?	?	?	.
O=C(CSc1nc2ccc(NC(=O)c3ccccc3C(=O)O)cc2s1)Nc1c(Cl)cccc1Cl	/	.	.	?	.
COc1ccc(/C=C/c2nc3cc(-c4ccccc4)ccc3o2)cc1O	.	.	.	9.5µM	.
COc1ccc(C(=O)/C=C/c2ccccc2)c(OC)c1	/	?	.	4.78µM	?
COC(=O)Cc1c(C)c2ccc(OC3CCCCC3=O)cc2oc1=O (stereo not given)	/	.	.	?	.
Cc1cccc2cc3c(nc12)-c1ccccc1C3=O	/	.	?	15µM	.
O=C(Nc1ccc2c(c1)OCO2)c1cc(-c2cccc(O)c2)on1	/	.	.	2.1µM	.
O=C(Nc1nc2c(F)cc(F)cc2s1)c1ccccn1	2.8µM	0.1µM	9.2µM	0.67µM	0.11µM
CCOc1ccc(-c2nnc(-c3ccccc3)o2)cc1	0.56µM	0.71µM	?	1.1µM	1.6µM
NC(=O)NCCC1=CCCCC1	.	.	.	.	.
Cc1ccc(C)c(NC(=O)C2CCCN(c3ncnc4onc(C)c34)C2)c1 (stereo not given)	/	/	/	.	/
Cn1c(C(=O)NC2CCCCC2)cc2sccc21	/	4µM	?	17µM	?
Nc1c(-c2cccc([N+](=O)[O-])c2)nc2ccccn12	?	3.2µM	?	17µM	?
CCn1cc([N+](=O)[O-])c(C(=O)Nc2nc3ccc(OC)cc3s2)n1	.	0.316µM	.	23.9µM	0.398µM
CCc1nc2ccccc2n1CCc1ccccc1	.	.	.	.	.
Cc1ccc(NC(=O)Nc2cnccn2)cc1C	/	?	.	21µM	.
SMILES	SMN2 splice up	Rab9 prom act	ELG1 genotoxic	FLuc counter	NPC1 promoter act
Cc1ccc(NC(=O)c2ccc(Br)o2)cc1S(=O)(=O)N(C)C	?	?	.	13.5µM	?
CCC1CN(S(=O)(=O)c2cc(-c3cc(C)no3)ccc2OC)c2cc(Cl)ccc2O1 (stereo not given)	/	/	/	.	/
O=C(CSc1nc2ccccc2o1)N/N=C/c1ccc(O)c(O)c1	/	.	.	19µM	.
CN(C)c1ccc(-c2nc3ccccn3c2/N=C/c2ccc(Br)cc2)cc1	3.2µM	?	?	0.6µM	?
Nc1nc(N)nc(-c2ccc(Cl)c(Cl)c2)n1	/	?	.	4.78µM	2µM
COc1ccc(-n2nc(C(=O)NCC(=O)N3CCN(Cc4ccc5c(c4)OCO5)CC3)c3ccccc3c2=O)cc1OC	.	.	.	.	.
O=c1[nH]c(=O)n(C2CCCCC2)c(O)c1C1=Nc2ccccc2SC(c2ccccc2)C1 (stereo not given)	/	/	/	.	/
C/C(=N/NC(=O)c1ccc(Cl)cc1Cl)c1cccnc1	/	.	.	?	.
COc1ccc(OC)c(/C=C/C(=O)Nc2ccc3c(c2)CCC3)c1	.	.	.	10.7µM	.
COc1ccc(-c2cc3c(=O)n(CC(=O)NCCCc4ccccc4)ncn3n2)cc1	/	4µM	?	?	2.8µM
Cc1ccccc1Nc1c(-c2cc(Br)ccc2F)nc2ccccn12	.	/	/	.	/
Cc1nn2c(C)nc3sc4c(c3c2nc1=O)CC(C)(C)OC4	.	.	.	.	.
COC(=O)c1ccc(-c2nc(-c3ccc(OC)c(OC)c3)no2)cc1	.	/	/	.	/
Cc1cc(C(=O)Cn2nc(C(=O)O)c3ccccc3c2=O)c(C)n1-c1cccc(C(F)(F)F)c1	/	.	.	.	.
Fc1cc(NC(=S)NCc2ccc(CNC(=S)Nc3ccc(Cl)c(F)c3)cc2)ccc1Cl	/	.	.	.	.
CN(C)c1ccc(/C=C/C(=O)c2ccccc2O)cc1	/	?	?	0.601µM	3.55µM
O=C1C2C3C=CC(C4CC34)C2C(=O)N1c1cccc2ccccc12 (stereo not given)	/	.	.	6.7µM	.
Cc1csc2nc(-c3cccc(NC(=O)c4ccccc4F)c3)cn12	/	/	/	6.7µM	/
CC(C)(C)OC(=O)C[C@@H]1C/C=C\C[C@@H](CC(=O)NCCO)C(=O)NCCOC1=O	/	/	.	/	/
O=C(Oc1ccc2c3c(c(=O)oc2c1)CCCC3)c1cccs1	.	.	.	17µM	.
COc1ccc(OCc2cc(/C=N\NC(=O)c3ccccc3)ccc2OC)cc1	/	?	?	12µM	?
COc1cc(-c2cc(C(=O)O)c3cc4c(cc3n2)OCCO4)cc(OC)c1OC	.	.	.	.	.
COC(=O)C1=C(C(=O)OC)[C@@H]2N(C)c3ccc(OC)cc3[C@@]23C[C@@H](C(=O)OC)N(S(=O)(=O)c2ccc(Br)cc2)C3=N1	.[9.22 µM]	/	/	/	/
O=C(NC1CCCC1)C(c1ccsc1)N(Cc1ccccc1)C(=O)Cc1cccs1 (stereo not given)	.	.	.	.	.
CC(=O)SCC(=O)N=c1sc2cc(F)ccc2n1C	.	/	/	?	/
SMILES	SMN2 splice up	Rab9 prom act	ELG1 genotoxic	FLuc counter	NPC1 promoter act
COc1ccc(-c2cc(C(=O)NC(C)C)no2)cc1	13µM	1.1µM	6.5µM	5.4µM	2.5µM
COc1ccc(OCC(=O)N/N=C2\CCCCc3ccccc32)cc1	.	.	.	.	.
Cc1ccc2nc(-c3ccc(NC(=O)Cc4ccccc4)cc3)sc2c1	?	/	/	11µM	/
COc1ccc2oc(=Nc3cccc(F)c3)c(C(N)=O)cc2c1	.	.	.	.	.
CN=c1scc(-c2ccc([N+](=O)[O-])cc2)n1/N=C/c1ccco1	/	0.4µM	?	?	?
COC(=O)c1cccc(NC2CC(=O)N(c3ccc(OC)c(OC)c3)C2=O)c1 (stereo not given)	/	.	.	.	.
COC(=O)CSc1nc(-c2cccs2)ccc1C#N	14µM	2.2µM	8.2µM	?	1.8µM
Oc1ccc(/C=N/Nc2ncc(Br)cn2)c(O)c1	.	?	15µM	11µM	?
N#CC1=C(S)N(c2ccccc2)C(c2cccs2)NC1=O (stereo not given)	.	.	.	.	.
